NIH3T3 tox = kills NIH 3T3 cells. AID 1345082. hit rate 4.3% among 94,000. NIH 3T3 viability, CellTiter-Glo ATP luminescence, 48-72 h. Potency, µM (top dose mostly 96.7 µM), usual class: inhibitors; also: nearly all actives have a fitted effect of over 55% in size
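Viability of NIH 3T3 cells after 48 or 72 hr compound treatment at 37 °C was assessed by CellTiter-Glo, with luminescence imaged following a 10 min room-temperature step.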
hNpr1 antagonist = human Npr1 receptor antagonism; hit rate 1.6% among 76,000; HEK293 hNpr1 GloSensor cGMP, ANP-stimulated luminescence; Potency, µM (doses to about 46.3 µM), actives largely listed as inhibitors; calls by dose curve; also: nearly all actives have a fitted effect of over 60% in size
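Compound pre-incubated 30 min at room temperature on GloSensor-loaded HEK293 cells stably carrying hNpr1 and the pGS-40F cGMP biosensor. Stimulation uses hNppA at 0.1 nM final; luminescence is taken at baseline and 20 min post-agonist.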
HEK293 tox = HEK 293 cell cytotoxicity; HEK 293 viability, ATP luminescence (CellTiter-Glo), 48-72 h; Potency, µM (titrated, usually from 115 µM), hits mostly inhibitors; hit rate 6.6% among 94,000; AID 1345083; also: nearly all actives have a fitted effect of over 60% in size
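qHTS cytotoxicity; HEK 293, 250 cells/well; compound pinned; 48 or 72 hr, 37 degree Celsius, 5% CO2, 95% humidity; CellTiter-Glo, 10 min RT; luminescence (ATP).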
FLuc inh = inhibitors of firefly (Photinus pyralis) luciferase; purified P. pyralis luciferase, luminescence, biochemical; Potency, µM (top dose mostly 115 µM), usual class: inhibitors; hit rate 2.5% among 76,000; also: nearly all actives have a fitted effect of over 65% in size
Target sequence (P08659 whole entry, looked up): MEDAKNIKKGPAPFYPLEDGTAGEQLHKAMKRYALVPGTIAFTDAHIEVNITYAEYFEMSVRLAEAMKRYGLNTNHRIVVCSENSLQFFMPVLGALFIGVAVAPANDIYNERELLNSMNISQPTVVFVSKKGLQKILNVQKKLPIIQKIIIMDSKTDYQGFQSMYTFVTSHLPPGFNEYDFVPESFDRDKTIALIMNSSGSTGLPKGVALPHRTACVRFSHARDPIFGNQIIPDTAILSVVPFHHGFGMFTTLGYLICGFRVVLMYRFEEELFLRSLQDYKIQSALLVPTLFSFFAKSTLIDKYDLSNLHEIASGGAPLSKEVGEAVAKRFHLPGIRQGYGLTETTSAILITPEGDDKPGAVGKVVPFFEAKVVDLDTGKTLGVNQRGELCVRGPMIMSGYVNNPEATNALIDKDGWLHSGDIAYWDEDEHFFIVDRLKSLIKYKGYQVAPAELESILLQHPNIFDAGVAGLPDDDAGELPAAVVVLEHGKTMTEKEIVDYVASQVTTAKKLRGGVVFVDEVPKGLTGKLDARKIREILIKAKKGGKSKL
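Cell-free enzyme assay, 10nM P. pyralis luciferase, luciferin and ATP each at 10uM. Inhibition profiled over a 6-point titration, read as luminescence.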
GPT2 inh = GPT2 alanine aminotransferase inhibition; Q8TD30; Recombinant GPT2, coupled pyruvate oxidase/HRP Amplex Red fluorescence; Potency, µM (doses to about 57.7 µM), usual class: inhibitors; hit rate 0.25% among 100,000; AID 1671188; also: nearly all actives have a fitted effect of over 60% in size
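Recombinant GPT2 (10ng/uL) with 250uM a-KG and 2mM L-alanine, 30 min at room temperature, in HEPES pH 7.5 buffer. Pyruvate detected by pyruvate oxidase/HRP/Amplex Red fluorescence after 30 min in the dark; AOA (50uM) as positive control.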
Numbers stand for hits; i = inactive; ? = inconclusive; nt = no result given; [ ] = remark or other dose. The list is not random: actives were taken first. Their share in the collection is about 10%. Unless noted, calls follow the shape of the dose curve; as a rule, active = well fitted curve in the direction sought with a large enough effect; inconclusive = small, poorly fitted or top-dose-only effect, or another doubt; inactive = no such curve, though single readings can be large; an effect the other way counts as inactive or inconclusive.

SMILES | NIH3T3 tox | hNpr1 antagonist | HEK293 tox | FLuc inh | GPT2 inh
O=C(Cc1ccccn1)N1CCCC(c2nn(-c3cccc(Cl)c3)c(=O)[nH]2)C1 (configuration not stated) | i | i | i | i | i
COc1ccc(Nc2ncc(-c3cnn(C)c3)c3c2OCC3)cc1 | ? | i | ? | 25µM | i
COc1ccccc1Cn1c(-c2cccc(Cl)c2)nc(C)c(CCO)c1=O | ? | i | ? | i | ?
O=C(C1CN(c2ccccc2)C(=O)N1)N1CCN(Cc2ccccc2)CC1 (configuration not stated) | ? | i | 44.7µM | i | i
O=C1NC2(CCCN(Cc3ccccc3C(F)(F)F)C2)Oc2ccccc21 (configuration not stated) | ? | i | 44.7µM | i | ?
CCOC(=O)C1(Cc2cccc(OC)c2)CCCN(C(=O)COc2ccccc2)C1 (configuration not stated) | i | i | ? | 35µM | i
O=C(NCc1ccccc1)c1ccccc1OC1CN(Cc2cccc(F)c2)C1 | ? | i | 28.2µM | i | i
COc1cc(F)ccc1-c1cn(C)c(=O)n2cc(CN3CCOCC3)nc12 | 112µM | i | i | i | i
CN1CCCCCC(O)c2cc(C(=O)Nc3cccc(OC(F)(F)F)c3)ccc21 (configuration not stated) | 28.2µM | ? | 25.1µM | i | ?
O=C(c1ccc2c(c1)ncn2CCO)N1CCCC(CCc2ccccc2F)C1 (configuration not stated) | ? | i | ? | i | i[11.5 µM]
Clc1ccc(CNc2nc(-c3ccccc3)no2)cc1 | ? | i | ? | 16µM | i
Cc1ccc(NC(=O)N2CCc3c(C(=O)NCc4ccncc4)cccc32)cc1 | i | 12.6µM | 31.6µM | 0.562µM | i
COc1ccc(C(=O)N[C@H]2C[C@@H](Cc3cc(CN(C)C)on3)C2(C)C)cc1 | i | i | i | i | i
COc1ccc(CCC(=O)N2CCC(c3noc(COc4ccc(C)cc4)n3)C2)cc1 (configuration not stated) | ? | nt | ? | nt | i
O=C(Cc1ccc2c(c1)OCO2)N(Cc1ccncc1)Cc1cccc(OCCc2ccc(F)cc2)c1 | 35µM | ? | 40µM | i | i
CC(C)CCN1C[C@@H](CO)[C@H](c2nc(-c3cccnc3)no2)C1 | i | i | i | ? | i
Cc1noc2c(NCc3cnccn3)cc(-c3ccccc3)nc12 | ? | i | i | i | i
COCC(=O)N1CCC2(CC1)CC(Cc1nc(-c3cccnc3)no1)CCO2 (configuration not stated) | i | i | i | i | i
COCC(=O)NC1CCN(C(=O)c2ccc(-c3cccs3)cc2)CC1 | ? | nt | ? | nt | i
CC(=O)N[C@H]1CO[C@H]2[C@@H]1OC[C@@H]2Nc1nccc(-c2cccc(F)c2)n1 | i | ? | ? | i | i
CC(C)c1ccc([S+](=O)([O-])N2CC(CNC(=O)c3cnn(C)c3)C3(CN(c4ccccc4)C3)C2)cc1 (configuration not stated) | ? | i | ? | i | i
CC(C)NC(=O)NC1CCCN(c2ccc3nnc(-c4ccccc4)n3n2)C1 (configuration not stated) | ? | nt | i | nt | nt
CCOc1ccc(C(=O)NC2CCCN(c3cc(-c4ccc(OC)cc4)[nH]n3)C2)cc1 (configuration not stated) | i | i | ? | ? | i
COc1ccccc1-c1ccc(CN2CCCCC2C(=O)NCc2ccccc2)cc1 (configuration not stated) | ? | nt | 32µM | nt | nt
Cc1noc(-c2ccc(OC3CN(C(=O)Nc4ccccc4)C3)cc2)n1 | i | 13µM | ? | ? | i
SMILES | NIH3T3 tox | hNpr1 antagonist | HEK293 tox | FLuc inh | GPT2 inh
CC1=C[C@@H](CNCc2ccccc2O)[C@H](C(C)C)C[C@H]1Cc1nc2c(C)cccc2[nH]1 | ? | ? | ? | i | i
CCOCCNC(=O)c1cc(-c2cccc(C(F)(F)F)c2)c2cccn2n1 | ? | nt | ? | nt | i
CN(C)c1ccc(C(=O)N2CCCC(n3cc(-c4nc(C5CC5)no4)nn3)C2)cc1 (configuration not stated) | i | i | i | i | i
Cc1ccc(-c2ncc(NC(=O)c3cc(F)ccc3F)cn2)cc1 | i | i | i | ? | i
Fc1cccc(NC2CCCN(Cc3cccn3-c3nccs3)C2)c1 (configuration not stated) | ? | i | 45µM | i | i
CC(=O)N1CCCN(c2nccc(Nc3ccc(C)cc3)n2)C1 | ? | nt | ? | nt | i
COc1ccc(NC(=O)c2ccc(-c3ncc4cnc(C5=CCOCC5)cn34)cc2)cn1 | 32µM | i | ? | i | i
OCC1(CN2CCCC2)CCN(Cc2ccc3ccccc3c2)CC1 | 40µM | i | 40µM | i | i
COCCN(C)C[C@H]1C[C@H](CO)CN(C(=O)c2cc3ccccc3s2)C1 | i | i | i | i | ?
Cc1ccc(-c2cn3c(n2)CO[C@@H](CNS(C)(=O)=O)C3)cc1 | i | i | i | i | i
O=C(NCCNC(=O)c1ccc(-c2cncnc2)cc1)c1ccccc1 | i | nt | i | nt | nt
COc1ccc(CCNC(=O)c2cc(-c3ccccc3F)nc3c2cnn3C)cc1 | ? | nt | 35.5µM | nt | nt
COc1ccc(-c2noc([C@@H]3CCCN3C(=O)c3cc(C)cc(C)c3)n2)cc1OC | ? | i | 32µM | i | i
CC(=O)N1CCCN(c2ncnc3c2CN(C2CCCNC2)C(=O)CN3C)CC1 (configuration not stated) | i | nt | i | nt | i
O=c1cc(N2CCOCC2)oc2c(Nc3ccccc3)nccc12 | 40µM | i | i | i | i
CCOC(=O)NC1CCCN(Cc2cccc(-c3ccc(C)c(Cl)c3)c2)C1 (configuration not stated) | ? | nt | 40µM | nt | i
COc1ccccc1N1CCN(C(=O)Nc2n[nH]c(Cc3ccccc3)n2)CC1 | ? | i | 25.1µM | i | i
Cc1cc(Cl)c2oc(C(=O)N(Cc3c(C)nn(C)c3C)C3CC3)c(C)c2c1 | ? | 7.94µM | ? | 28.2µM | i
Cn1cc(-c2cnc3[nH]cc(CC(=O)NC4CCC4)c3c2)cn1 | 32µM | i | ? | i | i
COc1cccc(-c2cnc3n[nH]c(-c4ccc5c(c4)OCO5)c3n2)c1 | 50.1µM | i | ? | i | i
CCN1CCC(N2CCC(Oc3ccccc3-c3nc(-c4ccncc4)no3)C2)CC1 (configuration not stated) | 6.3µM | i | 13µM | i | i
COC(=O)c1cccc(NC(=S)N[C@H]2CO[C@H]3[C@@H]2OC[C@H]3OC(=O)Nc2cccc3ccccc23)c1 | ? | ? | ? | i | i
